From PubChem BioAssay AID2685 (National Center for Advancing Translational Sciences (NCATS), 2010) come the findings set out here.

Out of some 320,000 compounds screened, about 2,100 (0.66%) were called active. Another 53% or so got no clear call; they are omitted. This is one part of a sample in which actives are shown more often than they occur. The call rests on the fitted dose curve; in most records, active means well fitted inhibition curve with a large enough effect in the signal ratio, with a control signal flat (not every such curve was filed as active); inconclusive means small, poorly fitted or top-dose-only effect, or effect the other way, or a change in a side signal; inactive means flat fitted curve, though single readings scatter; the % refers to the signal ratio.
Potency means the concentration at half of the fitted maximal effect.

The nature of the test: qHTS Assay for Lipid Storage Modulators in Drosophila S3 Cells.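 On cell number change: cells counted by Cell Tracker Red CMTPX staining in the red channel.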 On lipid storage change, negative = inhibition: on the % scale 0 is the no-effect control and ±100 the full control effect. As to conditions: BODIPY lipid droplet fluorescence, 18-24 h, cells fed with added oleic acid; cell number change: measured here: cell count max response; series mostly up to 46.1 µM. The text has this:
NIH Molecular Libraries Probe Production Centers Network [MLPCN] NIH Chemical Genomics Center [NCGC] MLPCN Grant: 1 R03 MH085686-01 Assay Submitter (PI): Beller, Mathias; Max-Planck-Institut fur Biophysikalische Chemie NCGC Assay Overview: Storing lipids as a reservoir for energy or the anabolism of elementary metabolites is a common feature of probably all cells and is conserved from bacteria to humans. The universal cellular lipid storage organelle is the so-called lipid storage droplet (LD). Although ubiquitous, LDs share a simple structure composed of a hydrophobic core that harbors the storage lipids, which is shielded by a droplet-specific phospholipid monolayer to which proteins are attached. The current model of LD biogenesis involves an incorporation of the lipid core into the membrane leaflets of the endoplasmic reticulum (ER) followed by a subsequent budding-like maturation of a LD, which ultimately pinches off. Once released, LD volume can increase by localized lipogenesis or fusion of existing droplet. Storage lipids are re-mobilized enzymatically by lipase activity. Lipase regulation in the adipocyte is heavily studied and involves multiple components including catecholamine signaling, the LD-associated proteins Perilipin and comparative gene identification (CGI-58) and at least two lipases named hormone sensitive lipase (HSL) and adipocyte triglyceride lipase (ATGL). LD regulation outside of the adipocyte is poorly understood and only few components are known. However, there is an urgent need to learn more about ectopic fat depots as mislocalized storage of lipids, for example in the liver or muscle, is an eminent health problem associated with insulin resistance or the metabolic syndrome. We developed a laser-scanning cytometer assay to enable 1,536-well screening and combined the results of the small molecules screen with an RNAi database based on lipid storage.
Triacsin C (Sigma-Aldrich T-4540), an inhibitor of long-chain fatty acyl CoA synthetase that blocks synthesis of triglycerides, was used as a positive control for lipid under-storage. A total of 23 nL of compound solution of different concentrations were transferred to the assay plates using a Kalypsys pin tool equipped with a 1,536-pin array containing 10-nL slotted pins (FP1S10, 0.457-mm diameter, 50.8 mm long; V&P Scientific). One microliter of oleic acid (400 uM) was added, and the plate was lidded with stainless steel rubber gasket lined lids containing pinholes. […] Fluorescence was detected by excitation of the fluorophores with a 488-nm laser on an Acumen Explorer (TTP Lab Tech). The total intensity in channel 2 (500-530 nm) reflected lipid droplet accumulation. Cells were detected using channel 3 (575-640 nm) with 5-um width and 100-um depth filters. The ratio of the number of objects in PMT channel 2 over the number of objects in PMT channel 3 was also calculated. Percent activity was computed relative to an internal control (100% inhibited lipid droplet deposition due to the presence of 20 uM Triacsin C), which was added to 32 wells/plate.
Background: qHTS replaces the single test concentration by a dilution series.
Take `Cc1cc(C)nc(SCc2ccc([N+](=O)[O-])cc2)n1`: the Potency entry is “inactive” and the cell number change is -8.5%.
For `Cc1cccc(NC(=O)c2cccc(N3C(=O)C4C5C=CC(C6CC56)C4C3=O)c2)c1` (stereo not given), in that order: 1.3 µM (active) and -23.8%.
For `Cc1ccc(CCNC(=O)CCNS(=O)(=O)c2ccc3c(c2)oc(=O)n3C)cc1`, in that order: “inactive” and 0.906%.
For `Cc1ccc(SCc2nc3ccccc3n2CC(=O)Nc2ccc(Cl)cc2)cc1`, in that order: 11.6 µM (active) and -17.3%.
`COc1ccc(N2CC(C)Cn3c2nc2c3c(=O)n(CCN3CCOCC3)c(=O)n2C)cc1` (stereo not given): the Potency is 2.06 µM (active) and the cell number change was 5.05%.
The matching figures for `COc1ccccc1NC(=O)C1CCCN(c2cnccn2)C1` (stereo not given): “inactive” and 17.3%.
With `CCOc1ccc(/C=N/n2c(SC)nnc(C(C)(C)C)c2=O)cc1`, the Potency entry was “inactive” and the cell number change was -13.9%.
For `Cc1ccc(CS(=O)(=O)CC(C)(O)c2ccccc2)cc1` (stereo not given), in that order: “inactive” and 15.3%.
On to `CCC(C)(C)NC(=O)C(c1ccc(OC)cc1)N(C(=O)CCC(=O)Nc1cc(C)on1)C1CC1` (stereo not given), for which the Potency result was “inactive” and the cell number change was determined as -1.32%.
The matching figures for `COc1cc(OC)cc(C(=O)OCC(=O)Nc2sccc2C(N)=O)c1`: “inactive” and 2.18%.
The matching figures for `COc1ccc(C(=O)NNC(=O)COc2ccc(Cl)cc2)c(OC)c1`: “inactive” and 4.95%.
For `COc1ccc(NC(=O)c2oc3ccccc3c2CSC)cn1`, in that order: 23.1 µM (active) and 1.61%.
For `COc1ccc(C(C)=O)cc1COc1ccc(F)cc1`, the cell number change came to -1.38% and the lipid storage change, negative = inhibition was 21.6% [at 9.22 µM] (inactive).
Consider `O=C(COc1ccc(Br)cc1)N1CCNC1=O`, for which the Potency result was “inactive” and the cell number change turned out to be -1.77%.
As for `CC1=[N+]([O-])C(C)(C)C(C)N(O)C1=O` (stereo not given), the Potency result is “inactive” and the cell number change was 1.53%.
The matching figures for `COc1cn(-c2ccccc2)nc1C(=O)NCc1ccccc1`: “inactive” and 10.4%.
The matching figures for `CCOC(=O)CNC(=O)N1CCCC(C(=O)c2cc(C)c(OC)c(C)c2)C1` (stereo not given): “inactive” and 16.3%.
The matching figures for `CS(=O)(=O)NCCCCNc1ccc(C(F)(F)F)cc1[N+](=O)[O-]`: “inactive” and 4.42%.
In the case of `Cc1ccc(NC(=S)N/C(=N/S(=O)(=O)c2ccccc2)c2ccccc2)cc1`, the Potency entry is “inactive”.
`CCn1c(SCC(=O)Nc2cccc(S(=O)(=O)N(C)c3ccccc3)c2)nnc1C1CC1`: the Potency entry was “inactive” and the cell number change is 0.735%.
On to `CC(C)[C@H](N)c1cn([C@@H](CC(N)=O)C(=O)N2CCNCC2)nn1`, for which the Potency entry was “inactive” and the cell number change stood at 10%.
For `COc1ccccc1NC(=O)CCNS(=O)(=O)c1ccc2c(c1)CC(C)N2C(=O)C1CC1` (stereo not given), in that order: “inactive” and 3.62%.
Take `COc1ccc(-c2ccc(SCC(=O)N3c4ccccc4CC3C)nn2)cc1OC` (stereo not given): the Potency entry was “inactive”.
For the molecule `COc1ccccc1/C=C/C(=O)NCc1cccnc1`, the Potency entry was “inactive” and the cell number change was -13.8%.
For `COc1ccc(OCCCC(=O)Nc2cc([N+](=O)[O-])ccc2C)cc1`, in that order: 14.6 µM (active) and -3.49%.
With `O=C(N/C(=C/c1cccnc1)C(=O)N1CCOCC1)c1ccco1`, the Potency entry was “inactive” and the cell number change is 0.681%.
Regarding `CCOc1ccc(Nc2cc3n(c(=O)n2)CCc2cc(OC)c(OC)cc2-3)cc1`, the Potency result is “inactive” and the cell number change came out at -17.4%.
The matching figures for `CCN(CC)S(=O)(=O)c1cccc(-c2nnc(SCC(=O)c3cc(C)n(C4CC4)c3C)o2)c1`: “inactive” and 13.6%.
In the case of `O=C(O)c1cccc(S(=O)(=O)Nc2ccc3oc(=O)sc3c2)c1`, the Potency result was “inactive” and the cell number change is 4.14%.
For `COc1cccc2cc(C(=O)N3CCN(c4ccc(C)cc4C)CC3)c(=O)oc12`, in that order: “inactive” and 12.9%.
For `COc1ccc(S(=O)(=O)N2CCOC2CNC(=O)C(=O)NCc2ccncc2)cc1` (stereo not given), in that order: “inactive” and -15.1%.
For `CC(C)/C=N/Nc1nc2c(c(=O)n(C)c(=O)n2C)n1C`, in that order: “inactive” and -4.59%.
As to `O=C(C1CCN(S(=O)(=O)N2CCOCC2)CC1)N1CCN(Cc2ccc3c(c2)OCO3)CC1`, the Potency result is “inactive” and the cell number change is -10.4%.
For the molecule `CC(=O)Nc1ncc(Cc2cccc(Cl)c2Cl)s1`, the Potency entry is “inactive”.
`COc1ccccc1CNC(=O)c1sccc1-c1ccccc1`: the Potency result was “inactive” and the cell number change is 7.94%.
For `COc1ccc(C2CC(c3ccc4ccccc4c3OC(C)=O)=NN2C(=O)/C=C/c2ccccc2)cc1` (stereo not given), in that order: 6.51 µM (active) and -4.95%.
Take `O=C(O)CC(NC(=O)c1ccco1)c1ccco1` (stereo not given): the Potency entry is “inactive” and the cell number change is 3.18%.
For `Cc1nnc(NC(=O)c2ccccc2C(=O)O)s1`, in that order: “inactive” and 10.9%.
For `Cn1c(Cn2c3ccccc3c3ccccc32)n[nH]c1=S`, the Potency result was “inactive” and the cell number change was -6.36%.
The matching figures for `CCN(CCNC(=O)C1CCN(S(=O)(=O)c2c(C)noc2C)CC1)c1ccccc1`: “inactive” and 0.289%.
Turning to `COc1ccccc1N1CCN(C(=O)c2cc(C)oc2C)CC1`, the Potency result is “inactive” and the cell number change was found to be 9.51%.
In the case of `CCCC(C(=O)NCCC(C)C)N(Cc1ccccc1)C(=O)c1snc(C(N)=O)c1N` (stereo not given), the Potency was 3.66 µM (active) and the cell number change was -3.86%.
On to `Cn1c(=O)c(C(=O)NNC(=O)c2ccc(Br)cc2)c(O)c2ccccc21`, for which the Potency is 16.4 µM (active) and the cell number change was 12.5%.
As for `N=c1c(C(=O)NCCN2CCOCC2)cc2c(=O)n3ccccc3nc2n1CCc1ccccc1`, the Potency result is “inactive” and the cell number change was 15.8%.
